Screening results as filed in PubChem BioAssay.
TPT1 inh: C. albicans TPT1 enzyme inhibition; 0.81% of 300,000 active; inhibition, % at 5 µM; recombinant caTPT1, FP RNA substrate dephosphorylation; AID 1962;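 active = inhibition above the mean of all tested compounds plus 3 SD, set per screening campaign, cut at about 24% in these data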;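 note: plate controls were DMSO alone for no effect and ferristatin control at 100 nM for full effect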
IDE cell inh: inhibits human insulin-degrading enzyme in HEK cells; 0.41% of 320,000 active; AID 434962; FAbetaB cleavage, fluorescence polarization; inhibition, % at 5.59 µM; P14735;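 active = percent inhibition above the average of all tested compounds plus 3 SD, set per screening campaign, cut at about 16% in these data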;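 note: IDE supplied by intact live HEK cells; FP after avidin binding of uncleaved biotin substrate so inhibition keeps polarization high; 0% = DMSO wells and 100% = 60 µM reference IDE inhibitor Ii1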
Rin1-Abl PPI inh: human Rin1-Abl interaction inhibition. P00519+Q13671. 0.4% of 360,000 active. TR-FRET Rin1/Abl binding, biochemical. inhibition, % at 7.35 µM; in the data active = inhibition above about 5%, passing the limit was not always enough
Calb FLC: affects C. albicans growth with fluconazole; growth inhibition, % (no concentration beside the values); 0.57% of 300,000 active; C. albicans CaCi-2 (fluconazole-resistant clinical isolate) + fluconazole, Alamar Blue growth, 48 h;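 active = growth inhibition above about 58% in most replicates, limit read from the data, passing the limit was not always enough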;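 note: all wells also contain fluconazole at 8 µg/ml as a sub-toxic cotreatment; 0% = median of DMSO wells and 100% = median of geldanamycin control wells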
IDE cell activ: activators of human insulin-degrading enzyme in cells. 0.073% of 340,000 active. AID 493087. P14735. HEK cells, FAbeta-B cleavage, fluorescence polarization; 0% vehicle, 100% cell-free pure enzyme wells. activation, % at 5.96 µM;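 active = activation above the mean of all tested compounds plus 3 SD, set per screening campaign, cut at about 17% in these data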
Rpn11 block: Rpn11 (human) deubiquitinase inhibition; O00487; human 26S proteasome, Ub4-pepOG fluorescence polarization; 20S core pre-blocked with epoxomicin; inhibition, % at 20 µM; 0.59% of 360,000 active; AID 588493;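 active = inhibition at 20 µM, scaled to each plate's controls, above about 33%, limit read from the data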
Target sequence (O00487 whole entry, looked up): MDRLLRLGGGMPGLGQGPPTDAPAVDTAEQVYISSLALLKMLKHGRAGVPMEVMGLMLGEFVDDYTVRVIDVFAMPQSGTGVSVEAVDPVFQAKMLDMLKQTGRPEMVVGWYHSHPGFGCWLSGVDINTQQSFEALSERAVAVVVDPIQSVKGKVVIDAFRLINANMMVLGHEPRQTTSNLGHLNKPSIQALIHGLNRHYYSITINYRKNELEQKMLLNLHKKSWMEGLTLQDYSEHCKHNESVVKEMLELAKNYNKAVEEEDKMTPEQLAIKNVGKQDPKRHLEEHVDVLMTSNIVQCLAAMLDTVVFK
Active calls of the source: *; nt = no result given. Most compounds without a hit are left out; they make up all but 2.3% or so of the library.

SMILES | TPT1 inh | IDE cell inh | Rin1-Abl PPI inh | Calb FLC | IDE cell activ | Rpn11 block
COc1ccc(Cl)cc1C1=NOC2(CCC2)C(=O)N1Cc1cccc(C#N)c1 | nt | nt | -1 | nt | nt | -2
COc1ccc2c(c1)CCC1C2=NN(/C(C)=C\C(C)=O)C1c1ccc(F)cc1 (configuration not stated) | 13 | 5 | 0 | 19 | 4 | 51*
O=C(N/N=C/c1ccc(O)cc1)c1csc2ccccc12 | -2 | -5 | -4 | 114* | 1 | 3
O=C(NCc1cccnc1)c1cc(C2CCCCN2S(=O)(=O)c2cccc3cccnc23)on1 (configuration not stated) | nt | nt | -4 | nt | nt | -12
Cc1ccccc1N1CCN(C2CCCN(C(=O)CCC(F)(F)F)C2)CC1 (configuration not stated) | 0 | -5 | 1 | -2 | 4 | -4
COc1cc(C(=O)NCC(c2cccs2)N2CCOCC2)cc(Br)c1OCc1ccccc1 (configuration not stated) | nt | 4 | 0 | nt | 1 | 5
COc1ccc(NC(=O)CN2CCN(C(=O)N3CCOCC3)CC2)cc1 | 4 | -4 | 3 | 18 | 3 | -3
CCN(CC)C(=O)Cn1c(=O)n(C)c2ccccc21 | -5 | 1 | 3 | 4 | 1 | 1
O=C(/C=C/c1ccc(NC(=O)c2ccccc2-c2ccccc2C(=O)O)cc1)c1ccccc1 | 20 | -1 | -1 | 98* | -1 | nt
CC(c1ccc(Cl)cc1)n1c(-c2ccc3ccccc3n2)n[nH]c1=S (configuration not stated) | 1 | 0 | 1 | 79* | 3 | 5
COc1ccc(C(C[N+](=O)[O-])C2(c3ccc(OC)c(OC)c3)C(=O)c3ccccc3C2=O)cc1 (configuration not stated) | 1 | 16* | -3 | -6 | -9 | -2
O=C(Nc1c2c(nn1-c1cccc(Cl)c1)CS(=O)(=O)C2)c1ccc2c(c1)OCO2 | 1 | -2 | 2 | -4 | 4 | -4
CCOC(=O)c1cc([N+](=O)[O-])c([N+](=O)[O-])cc1NC(C)=O | -1 | -2 | -2 | 106* | -2 | -8
O=[N+]([O-])c1ccc(O)c2ncccc12 | 1 | 4 | -1 | 99* | 6 | 7
COc1cccc(-n2c(-c3ccco3)nc3nc4ccccc4nc32)c1 | 0 | 2 | -3 | 1 | -5 | 20
O=C(Nc1nnc(-c2ccccn2)o1)c1ccc(Br)cc1 | 2 | -3 | -1 | 98* | -5 | -2
O=C(OCn1ncc(Cl)c(Cl)c1=O)c1ccc(F)cc1 | 1 | 0 | nt | 107* | nt | nt
CCOc1ccc2nc3cc(NCc4ccc(OC)cc4)ccc3c(N)c2c1 | -2 | -17 | -19 | 102* | -1 | -71
O/N=C/c1cccc[n+]1CCCCCC[n+]1ccccc1/C=N/O | nt | nt | -2 | 3 | 3 | -2
Cc1ccc(S(=O)(=O)c2ncccc2N)cc1 | -4 | -2 | 1 | -10 | 1 | -4
CN(C)CCCNC(=O)c1ccc(-c2nc(-c3ccc(Cl)cc3)cs2)cc1 | 2 | 4 | -9 | 100* | -9 | -25
COc1ccc(CCNC(=O)c2cc(=O)c3cc(C)ccc3o2)cc1OC | -3 | 10 | 3 | -3 | -3 | 0
Nc1ccc(Oc2cccc(Oc3ccc(N)cc3)c2)cc1 | -1 | -1 | 0 | 116* | -4 | 4
Cc1ccc(C)c(SCC(=O)Nc2nnc(-c3ccccc3)o2)c1 | 4 | -2 | -2 | 81* | 6 | 4
CC(C)C[C@@H](CNCC(=O)[C@H](C)NC(=O)c1[nH]cnc1C(=O)N[C@H](CN)CC(C)C)NC(=O)c1nc[nH]c1C(=O)N[C@@H](C)C(=O)O | nt | nt | -1 | nt | 3 | -2
SMILES | TPT1 inh | IDE cell inh | Rin1-Abl PPI inh | Calb FLC | IDE cell activ | Rpn11 block
O=C(O)c1ccc(Nc2cnc3ccccc3n2)cc1 | -2 | 0 | -1 | 95* | 6 | 2
O=C(NC1CCCCC1)c1cc(S(=O)(=O)N2CCN(c3ccccc3)CC2)ccc1Cl | nt | 3 | 0 | nt | -1 | -1
O=C(C1CCN(c2nnc(-n3cccc3)s2)CC1)N1CCN(Cc2ccc3c(c2)OCO3)CC1 | -2 | 0 | -3 | -4 | -3 | -3
CCCCN(C(=O)/C=C/c1ccco1)c1c(N)n(Cc2ccccc2)c(=O)[nH]c1=O | 0 | 5 | -2 | 113* | -1 | 1
COc1ccc(-c2nc(CN3CCN(Cc4cccc(Cl)c4)CC3)c(C)o2)cc1 | -3 | 0 | 0 | 0 | 3 | 10
CC(C)CN(C(=O)COC(=O)c1ccc(Br)cc1)c1c(N)n(Cc2ccccc2)c(=O)[nH]c1=O | 0 | -2 | -2 | -4 | 22* | -1
O=C(Nc1ccnn1C1CCN(Cc2ccn[nH]2)CC1)c1ccccc1 | -1 | 8 | -2 | 3 | 1 | 0
CCCOc1ccc(C(=O)NNC(=S)NC(=O)c2ccco2)cc1 | 1 | 10 | -1 | 78* | 0 | 10
O=C(Nc1cc(C(F)(F)F)ccc1N1CCOCC1)c1cccc(S(=O)(=O)N2CCOCC2)c1 | nt | nt | 1 | nt | nt | -9
CC1=C/C(=N\NC(=S)NCCc2ccccc2)CC(C)(C)C1 | -4 | -3 | -1 | 96* | 6 | 2
COc1ccc(C(CNS(=O)(=O)c2ccc(NC(C)=O)c(OC)c2)N2CCCCC2)cc1 (configuration not stated) | nt | 3 | 0 | nt | -1 | -3
Cc1ccc(C(=O)O/N=C/c2c(N3CCOCC3)n(C)c3ccccc23)cc1 | -1 | 9 | 2 | 110* | 5 | 3
Cc1onc(C(=O)Nc2sc3c(c2C#N)CCCC3)c1[N+](=O)[O-] | -2 | 1 | -1 | 82* | 1 | 1
CCc1nnc(NC(=O)CSc2nnc(CNc3cccc(C)c3)n2-c2ccccc2)s1 | -4 | 3 | -4 | 116* | 1 | -1
COc1cc([C@@H]2c3cc4c(cc3[C@@H](NC3CCN(Cc5ccccc5)CC3)[C@H]3COC(=O)[C@H]23)OCO4)cc(OC)c1O | nt | nt | nt | 101* | nt | nt
CC1CCc2c(sc3ncnc(N4CCOCC4)c23)C1 (configuration not stated) | -2 | -4 | 5 | 88* | 4 | -10
O=C1/C(=C/c2cccnc2)SC(=S)N1Nc1ccccc1 | -4 | 10 | -4 | -2 | nt | -1
Cn1cc(/C=N/Nc2ccccc2)c2ccccc21 | 2 | 0 | 4 | 101* | 8 | 5
CCc1cccc(C)c1NC(=S)NCc1ccc2c(c1)cc(C)n2C | 0 | 3 | 3 | 124* | 6 | 7
COc1cc([C@@H]2C[C@H]3CN(c4ccccc4)C(=O)[C@]34CCCN24)cc(OC)c1OC | -5 | 1 | 2 | -6 | 5 | 17
Cc1ccc(O)c(C2=NNC(c3ccc(Cl)cc3)C2)c1 (configuration not stated) | 5 | 1 | -3 | 78* | -5 | 19
CC(C)(C)C(=O)N1CCN(c2ccc([N+](=O)[O-])cc2Cl)CC1 | -3 | -3 | -2 | 2 | 6 | 0
O=C(O)C1Nc2c(Cl)cc(Cl)c(Cl)c2C2C=CCC12 (configuration not stated) | 4 | 5 | -2 | 12 | 1 | nt
CCNS(=O)(=O)c1ccc(NC(=O)c2cccnc2)cc1 | -1 | -3 | 3 | 100* | 9 | -3
CC(C)CCNCC(=O)NC(c1ccccc1)c1ccccc1 | 3 | -4 | -4 | 115* | 5 | 4
CCN1CCN(Cc2ccc(NC(=O)c3cc(NC(=O)c4nccnc4N)cc(OC)c3)cc2C(F)(F)F)CC1 | -1 | 0 | 1 | -3 | 4 | 3
